Compounds without any hit were thinned out: in the full panel of roughly 79,000, 15% have a hit. The source made the active and inactive calls. Cut-off read from the data, not from the text of the source: active = growth inhibition above about 70%; inactive = the rest.

One assay is described as follows: NCI Yeast Anticancer Drug Screen. Data for the rad52 strain (AID 147).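 Note: 0% = growth of vehicle-treated control cultures.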 Conditions: S. cerevisiae rad52 mutant growth inhibition; at 33.0 µM; stronger effect = higher value. Summed up:
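Measured: yeast growth inhibition. System: strain with a defined DNA damage repair alteration. Reference: vehicle-treated control cultures.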
With `C/C(=N\NC(=S)SCc1ccccc1)c1ccccn1`, the growth inhibition was 93% (active).

For `CC[C@@]1(O)C(=O)OCc2c1cc1n(c2=O)Cc2cc3c(N)cccc3nc2-1`, the growth inhibition is 82% (active).

In the case of `CN(C)c1ccc(Sc2ccc3nc(N)nc(N)c3c2)cc1`, the growth inhibition is 27% (inactive).

On to `CC(=O)OCCOCNC(=S)N/N=C(\C)c1cnccn1`, for which the growth inhibition was 20% (inactive).

As to `COc1ccc(C2c3cc4c(cc3OC(C)(O)C2C)OCO4)c(OC)c1` (stereo not drawn), the growth inhibition was 10% (inactive).

`COc1cc(C2SCC(=O)N2c2ccc(-c3ccc(-n4c(-c5ccccc5)nc5ccccc5c4=O)cc3)cc2)cc(OC)c1OC` (stereo not drawn): the growth inhibition is 1% (inactive).

Regarding `COc1ccc(Br)c(C(=O)Sc2nnnn2-c2cccc(Cl)c2)c1`, the growth inhibition was 43% (inactive).

Consider `O=C(NNc1ccnc2cc(Cl)ccc12)/C(=C\c1ccccc1Cl)NC(=O)c1ccccc1`, for which the growth inhibition is 38% (inactive).

On to `CSC(=S)Nc1cccc(C)n1`, for which the growth inhibition was 23% (inactive).

For `O=C(/C=C\c1ccc(Cl)cc1Cl)c1cccs1`, the growth inhibition is 10% (inactive).

On to `COc1ccc(-c2cn(-c3ccc(I)cc3)c3ncnc(N)c23)cc1`, for which the growth inhibition is -7% (inactive).

Consider `CN(C)c1ccc(C(C#N)=C(C#N)C#N)cc1`, for which the growth inhibition is 5% (inactive).

`COc1cc(/C=C2\CCc3ccccc3C2=O)cc(OC)c1OC`: the growth inhibition was 18% (inactive).

`CC(C)/C(Cl)=N\OC(=O)Nc1cccc(Cl)c1`: the growth inhibition was -3% (inactive).

In the case of `CC1(C)[C@@H]2CC[C@]1(C)[C@H](OC(=O)CSC#N)C2`, the growth inhibition is 83% (active).

For the molecule `NNC(=O)CCc1ccc2ccc3ccccc3c2c1`, the growth inhibition was 13% (inactive).

Turning to `COc1ccc(/C(C)=N/OC(=O)c2c(-c3ccccc3Cl)noc2C)cc1CN1CCOCC1`, the growth inhibition was 34% (inactive).

For `C=CC(C)(O)CCC1C(=C)C(O)CC2C(C)(C)CCCC12C` (stereo not drawn), the growth inhibition is 54% (inactive).

`S=C(Nc1ccc(Cl)c(Cl)c1)SCc1ccc2c(c1)OCO2`: the growth inhibition is 99% (active).

With `COc1cc(C2C3=C(COC3=O)Oc3cc4c(cc32)OCO4)ccc1O` (stereo not drawn), the growth inhibition is 34% (inactive).

As to `S=C(Nc1ccc(Cl)cc1)SC1CCCCC1`, the growth inhibition is 96% (active).

As to `Nc1nc(-c2cccnc2)cc(-c2cc(-c3cccnc3)nc(N)n2)n1`, the growth inhibition was -2% (inactive).

On to `COC1=CC(=O)C2C(C1=O)C(c1ccc(Cl)cc1)[C@@H]2C` (stereo partly drawn), for which the growth inhibition is 99% (active).

Turning to `c1ccc(-c2nc3cccnc3s2)cc1`, the growth inhibition is 14% (inactive).

In the case of `O=[N+]([O-])c1cc(CCl)ccc1CCl`, the growth inhibition is 95% (active).

With `COc1ccc(/C=C2\SC(=S)N(/C=C/c3nc4ccccc4[nH]c3=O)C2=O)cc1OC`, the growth inhibition is 61% (inactive).

With `CCCN(CCC)CC(O)c1cc(-c2ccc(Cl)cc2)nc2c(C)c(Cl)ccc12` (stereo not drawn), the growth inhibition was 96% (active).

With `O=C(Nc1ccccc1)OCCc1ccc(Cl)c(Cl)c1`, the growth inhibition was 20% (inactive).

Consider `CC(O)C(O)C(O)C(/C=N\Nc1ccccc1)=N/Nc1ccccc1` (stereo not drawn), for which the growth inhibition is 69% (inactive).

As for `C#CCCCc1ccccc1`, the growth inhibition is -43% (inactive).

With `CC(=O)Cc1ccc[cH-]1.[Fe+2].c1cc[cH-]c1`, the growth inhibition was 18% (inactive).

For the molecule `Cc1cc(I)ccc1N`, the growth inhibition is 92% (active).

For `FC(F)(F)c1cc(NC(=S)N2c3ccccc3-n3cccc3C2c2cccnc2)cc(C(F)(F)F)c1` (stereo not drawn), the growth inhibition was -3% (inactive).

Regarding `CC(C)(CN1CCCCC1)C(=O)CC(SCCS(=O)(=O)O)c1ccc(Br)cc1` (stereo not drawn), the growth inhibition is 22% (inactive).

Turning to `C[Si](C)(C)CNC(=O)OCc1ccccc1`, the growth inhibition was 2% (inactive).

Turning to `CC(C(=O)N1C(=O)N(C(=O)[C@H](C)C(O)c2ccccc2)[C@H](c2ccccc2)[C@H]1c1ccccc1)[C@@H](O)c1ccccc1` (stereo partly drawn), the growth inhibition was 37% (inactive).

Take `Oc1cccc2c(Cl)ccnc12`: the growth inhibition was 95% (active).

`O=C1C=CC(=C(c2ccccc2)c2ccccc2)c2ccccc21`: the growth inhibition is 4% (inactive).

On to `S=C(S)NN1CCOCC1`, for which the growth inhibition is 38% (inactive).

Still in this assay, the particulars now being: S. cerevisiae rad52 mutant growth inhibition; at 100.0 µM; stronger effect = higher value.
For `C/C(=N\NC(=S)SCc1ccccc1)c1ccccn1`, the growth inhibition was 91% (active).

Consider `CC[C@@]1(O)C(=O)OCc2c1cc1n(c2=O)Cc2cc3c(N)cccc3nc2-1`, for which the growth inhibition was 75% (active).

As for `CN(C)c1ccc(Sc2ccc3nc(N)nc(N)c3c2)cc1`, the growth inhibition was 51% (inactive).

In the case of `CC(=O)OCCOCNC(=S)N/N=C(\C)c1cnccn1`, the growth inhibition was 77% (active).

As for `COc1ccc(C2c3cc4c(cc3OC(C)(O)C2C)OCO4)c(OC)c1` (stereo not drawn), the growth inhibition is 96% (active).

For `COc1cc(C2SCC(=O)N2c2ccc(-c3ccc(-n4c(-c5ccccc5)nc5ccccc5c4=O)cc3)cc2)cc(OC)c1OC` (stereo not drawn), the growth inhibition was -5% (inactive).

As for `COc1ccc(Br)c(C(=O)Sc2nnnn2-c2cccc(Cl)c2)c1`, the growth inhibition was 96% (active).

As to `O=C(NNc1ccnc2cc(Cl)ccc12)/C(=C\c1ccccc1Cl)NC(=O)c1ccccc1`, the growth inhibition was 38% (inactive).

Consider `CSC(=S)Nc1cccc(C)n1`, for which the growth inhibition was 63% (inactive).

Take `O=C(/C=C\c1ccc(Cl)cc1Cl)c1cccs1`: the growth inhibition is 16% (inactive).

Consider `COc1ccc(-c2cn(-c3ccc(I)cc3)c3ncnc(N)c23)cc1`, for which the growth inhibition was -8% (inactive).

As to `CN(C)c1ccc(C(C#N)=C(C#N)C#N)cc1`, the growth inhibition is 49% (inactive).

In the case of `COc1cc(/C=C2\CCc3ccccc3C2=O)cc(OC)c1OC`, the growth inhibition was 70% (active).

With `CC(C)/C(Cl)=N\OC(=O)Nc1cccc(Cl)c1`, the growth inhibition is -2% (inactive).

Take `CC1(C)[C@@H]2CC[C@]1(C)[C@H](OC(=O)CSC#N)C2`: the growth inhibition is 95% (active).

On to `NNC(=O)CCc1ccc2ccc3ccccc3c2c1`, for which the growth inhibition was 52% (inactive).

As to `COc1ccc(/C(C)=N/OC(=O)c2c(-c3ccccc3Cl)noc2C)cc1CN1CCOCC1`, the growth inhibition is 75% (active).

Consider `C=CC(C)(O)CCC1C(=C)C(O)CC2C(C)(C)CCCC12C` (stereo not drawn), for which the growth inhibition was 72% (active).

With `S=C(Nc1ccc(Cl)c(Cl)c1)SCc1ccc2c(c1)OCO2`, the growth inhibition was 94% (active).

Take `COc1cc(C2C3=C(COC3=O)Oc3cc4c(cc32)OCO4)ccc1O` (stereo not drawn): the growth inhibition was 72% (active).

Consider `S=C(Nc1ccc(Cl)cc1)SC1CCCCC1`, for which the growth inhibition is 98% (active).

For the molecule `Nc1nc(-c2cccnc2)cc(-c2cc(-c3cccnc3)nc(N)n2)n1`, the growth inhibition was -8% (inactive).

Turning to `COC1=CC(=O)C2C(C1=O)C(c1ccc(Cl)cc1)[C@@H]2C` (stereo partly drawn), the growth inhibition was 99% (active).

Consider `c1ccc(-c2nc3cccnc3s2)cc1`, for which the growth inhibition is 16% (inactive).

As to `O=[N+]([O-])c1cc(CCl)ccc1CCl`, the growth inhibition was 97% (active).

On to `COc1ccc(/C=C2\SC(=S)N(/C=C/c3nc4ccccc4[nH]c3=O)C2=O)cc1OC`, for which the growth inhibition was 86% (active).

For `CCCN(CCC)CC(O)c1cc(-c2ccc(Cl)cc2)nc2c(C)c(Cl)ccc12` (stereo not drawn), the growth inhibition is 93% (active).

As for `O=C(Nc1ccccc1)OCCc1ccc(Cl)c(Cl)c1`, the growth inhibition is 52% (inactive).

As to `CC(O)C(O)C(O)C(/C=N\Nc1ccccc1)=N/Nc1ccccc1` (stereo not drawn), the growth inhibition is 98% (active).

For the molecule `C#CCCCc1ccccc1`, the growth inhibition was 66% (inactive).

Take `CC(=O)Cc1ccc[cH-]1.[Fe+2].c1cc[cH-]c1`: the growth inhibition is 46% (inactive).

On to `Cc1cc(I)ccc1N`, for which the growth inhibition was 87% (active).

Turning to `FC(F)(F)c1cc(NC(=S)N2c3ccccc3-n3cccc3C2c2cccnc2)cc(C(F)(F)F)c1` (stereo not drawn), the growth inhibition is -4% (inactive).

Consider `CC(C)(CN1CCCCC1)C(=O)CC(SCCS(=O)(=O)O)c1ccc(Br)cc1` (stereo not drawn), for which the growth inhibition is 54% (inactive).

Regarding `C[Si](C)(C)CNC(=O)OCc1ccccc1`, the growth inhibition was 16% (inactive).

On to `CC(C(=O)N1C(=O)N(C(=O)[C@H](C)C(O)c2ccccc2)[C@H](c2ccccc2)[C@H]1c1ccccc1)[C@@H](O)c1ccccc1` (stereo partly drawn), for which the growth inhibition was 62% (inactive).

With `Oc1cccc2c(Cl)ccnc12`, the growth inhibition is 98% (active).

As for `O=C1C=CC(=C(c2ccccc2)c2ccccc2)c2ccccc21`, the growth inhibition is 0% (inactive).

For the molecule `S=C(S)NN1CCOCC1`, the growth inhibition was 50% (inactive).

(Values after PubChem BioAssay (NCI).)
